The text below walks through data of PubChem BioAssay (EPA / NIEHS).

In test [1] the target is GAL4 Transcription Factor (Internal Marker), GAL4 (gene 855828) (UniProt P04386). The test is described as follows: ATG_GAL4_XSP2: Attagene TRANS-FACTORIAL Multi-Species (XSP2) HepG2 Assay for GAL4 Transcription Factor (Internal Marker) (AID 2283814).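 Further: GAL4 reporter mRNA background control in MRTU transfected cells not a receptor target.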 The method, boiled down:
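Background-control readout: gain-of-signal fitted against DMSO. After 24 h exposure of transfected HepG2 (MRTU, GAL4-UAS reporters; 3 nM 6-alpha-fluorotestosterone, 1.5 nM norgestrel present), transcripts quantified by RT-PCR and capillary electrophoresis fluorescence.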

In test [2] the target is zebrafish Estrogen Receptor (ER1), esr1 (gene 259252) (UniProt P57717). As to the kind of experiment: ATG_zfER1_XSP2: Attagene TRANS-FACTORIAL Multi-Species (XSP2) HepG2 Assay for zebrafish Estrogen Receptor (ER1) (AID 2283816). The method, boiled down: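 After 24 h compound exposure, RNA from transfected HepG2 cells was reverse-transcribed and reporter transcripts resolved by capillary electrophoresis. The TRANS format reads exogenous zebrafish ER1-Gal4 chimera activity on GAL4-UAS elements; gain of signal against DMSO.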
Chain of zebrafish Estrogen Receptor (ER1), esr1 (gene 259252) (P57717 whole entry, looked up, the tested form may be a part): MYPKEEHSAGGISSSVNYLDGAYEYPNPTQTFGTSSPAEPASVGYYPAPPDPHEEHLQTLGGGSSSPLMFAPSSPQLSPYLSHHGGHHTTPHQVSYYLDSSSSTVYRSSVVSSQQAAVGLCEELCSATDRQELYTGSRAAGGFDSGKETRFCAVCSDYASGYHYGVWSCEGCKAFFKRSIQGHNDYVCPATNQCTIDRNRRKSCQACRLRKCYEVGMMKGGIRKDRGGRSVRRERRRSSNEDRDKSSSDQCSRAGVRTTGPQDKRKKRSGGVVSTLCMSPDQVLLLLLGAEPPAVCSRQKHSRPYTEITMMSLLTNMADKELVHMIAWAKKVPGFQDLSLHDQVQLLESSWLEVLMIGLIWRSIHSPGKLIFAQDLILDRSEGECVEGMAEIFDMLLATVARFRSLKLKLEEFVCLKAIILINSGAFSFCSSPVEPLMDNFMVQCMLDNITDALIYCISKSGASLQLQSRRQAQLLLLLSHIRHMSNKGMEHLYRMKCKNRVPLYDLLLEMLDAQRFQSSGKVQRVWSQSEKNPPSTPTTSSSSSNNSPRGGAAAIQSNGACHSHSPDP

Test [3] relates to zebrafish Estrogen Receptor (ER2a), gene 317734. As to the kind of experiment: ATG_zfER2a_XSP2: Attagene TRANS-FACTORIAL Multi-Species (XSP2) HepG2 Assay for zebrafish Estrogen Receptor (ER2a) (AID 2283818).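 Further: hits raise reporter mRNA so AC50 reflects activation of zebrafish ER2a.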 Summed up: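 Multiplexed trans-reporter readout: RT-PCR then capillary electrophoresis of reporter transcripts after 24 h compound treatment. Human HepG2 carries transfected zebrafish ER2a-Gal4 chimera; 3 nM 6-alpha-fluorotestosterone plus 1.5 nM norgestrel present. Induction scored against DMSO.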

Test [4] concerns frog Estrogen Receptor (ER), gene 398734. The test is described as follows: ATG_frER1_XSP2: Attagene TRANS-FACTORIAL Multi-Species (XSP2) HepG2 Assay for frog Estrogen Receptor (ER) (AID 2283821).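 Further: hits raise reporter mRNA above DMSO baseline so potency means agonist or activator.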 Summed up: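 Gain-of-signal mRNA reporter assay, HepG2 human liver cells, 24 h dosing; transcripts read by fluorescent RT-PCR fragment analysis, DMSO as negative control.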
Test [5] relates to zebrafish Estrogen Receptor (ER2b), gene 317733. The test is described as follows: ATG_zfER2b_XSP2: Attagene TRANS-FACTORIAL Multi-Species (XSP2) HepG2 Assay for zebrafish Estrogen Receptor (ER2b) (AID 2283823).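 Further: fitted upward as reporter gain over DMSO so potency reflects activation.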 The method, boiled down: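 Transcriptional induction measured as reporter mRNA (RT-PCR, fluorescent capillary electrophoresis) in transiently transfected HepG2 cells after 24 h dosing; DMSO served as negative control and baseline.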

The subject of test [6] is frog Estrogen Receptor (ER2), gene 100174814. The test is described as follows: ATG_frER2_XSP2: Attagene TRANS-FACTORIAL Multi-Species (XSP2) HepG2 Assay for frog Estrogen Receptor (ER2) (AID 2283828). The method, boiled down:
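Induction of reporter mRNA, baseline set by DMSO, is the endpoint. The panel was run in transfected HepG2 cells over 24 h, with 3 nM 6-alpha-fluorotestosterone and 1.5 nM norgestrel present to stimulate androgen receptor.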

Test [7] concerns the target Peroxisome proliferator-activated receptor gamma (Homo sapiens) (UniProt P37231). As to the kind of experiment: ATG_hPPARg_XSP2: Attagene TRANS-FACTORIAL Multi-Species (XSP2) HepG2 Assay for human Peroxisome Proliferator-activated Receptor gamma (PPARg) (AID 2283829).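 Further: actives raise reporter mRNA above DMSO so AC50 reflects PPARg activation.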 Summed up: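 Human HepG2 cells carried transiently transfected Gal4 reporter units and were treated with chemical for 24 h alongside androgen-receptor stimulants (3 nM 6-alpha-fluorotestosterone, 1.5 nM norgestrel). Reporter transcripts were detected by RT-PCR with capillary electrophoresis, analysed in the positive direction against DMSO.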

Test [8] addresses mouse Peroxisome Proliferator-activated Receptor gamma (PPARg), Pparg (gene 19016) (UniProt P37238). As to the kind of experiment: ATG_mPPARg_XSP2: Attagene TRANS-FACTORIAL Multi-Species (XSP2) HepG2 Assay for mouse Peroxisome Proliferator-activated Receptor gamma (PPARg) (AID 2283830).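 Further: hits are gains in reporter mRNA above DMSO so AC50 marks activation.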 Summed up:
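Multiplexed TRANS reporter readout: after 24 h chemical exposure of transfected HepG2 cells (with 3 nM 6-alpha-fluorotestosterone, 1.5 nM norgestrel present), RNA reverse-transcribed, amplified, 6-FAM-labelled and resolved by capillary electrophoresis; mouse PPARg-Gal4 induction scored against DMSO.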

Test [9] addresses Nuclear receptor subfamily 1 group I member 2 (Mus musculus) (UniProt O54915). The test is described as follows: ATG_mPXR_XSP2: Attagene TRANS-FACTORIAL Multi-Species (XSP1) HepG2 Assay for mouse Pregnane X Receptor (PXR) (AID 2283831). The method, boiled down:
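Fluorescence signals from capillary electrophoresis of RT-PCR-amplified reporter mRNA give the readout, gain-of-signal versus DMSO. Transfected HepG2 cells, 24 h dosing, medium contained 3 nM 6-alpha-fluorotestosterone and 1.5 nM norgestrel.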

For test [10], the target named is zebrafish Thyroid Hormone Receptor alpha (TRa), thraa (gene 30670) (UniProt Q98867). The test is described as follows: ATG_zfTRa_XSP2: Attagene TRANS-FACTORIAL Multi-Species (XSP1) HepG2 Assay for zebrafish Thyroid Hormone Receptor alpha (TRa) (AID 2283832).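 Further: actives raise zebrafish TRa-Gal4 reporter transcript above DMSO baseline.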 The method, boiled down: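 Readout is reporter mRNA induction, quantified by RT-PCR and capillary electrophoresis with fluorescent labelling, after 24 h compound exposure of transiently transfected HepG2 cells carrying NR-Gal4 chimera reporters. Activity fitted upward relative to DMSO.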
Chain of zebrafish Thyroid Hormone Receptor alpha (TRa), thraa (gene 30670) (Q98867 whole entry, looked up, the tested form may be a part): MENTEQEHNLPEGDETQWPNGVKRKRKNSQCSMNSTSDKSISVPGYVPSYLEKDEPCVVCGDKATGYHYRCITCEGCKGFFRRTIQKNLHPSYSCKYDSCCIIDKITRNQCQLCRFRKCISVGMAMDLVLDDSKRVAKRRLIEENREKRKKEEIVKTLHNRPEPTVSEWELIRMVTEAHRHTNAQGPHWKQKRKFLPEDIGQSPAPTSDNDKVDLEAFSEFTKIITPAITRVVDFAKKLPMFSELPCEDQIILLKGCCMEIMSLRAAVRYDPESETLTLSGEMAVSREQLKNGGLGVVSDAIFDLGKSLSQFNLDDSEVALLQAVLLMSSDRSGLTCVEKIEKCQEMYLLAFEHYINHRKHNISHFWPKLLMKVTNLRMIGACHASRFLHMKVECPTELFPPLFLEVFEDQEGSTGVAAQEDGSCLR

Test [11] has as its system zebrafish Peroxisome Proliferator-activated Receptor gamma (PPARg), gene 557037. The test is described as follows: ATG_zfPPARg_XSP2: Attagene TRANS-FACTORIAL Multi-Species (XSP2) HepG2 Assay for zebrafish Peroxisome Proliferator-activated Receptor gamma (PPARg) (AID 2283833).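 Further: actives increase reporter signal over DMSO so AC50 reflects activation.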 Summed up:
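HepG2, transient MRTU transfection, 24 h compound; zfPPARg-GAL4 reporter mRNA by RT-PCR + capillary electrophoresis; gain-of-signal vs DMSO.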

Test [12] relates to turtle Estrogen Receptor (ERa), gene 101933533. As to the kind of experiment: ATG_trERa_XSP2: Attagene TRANS-FACTORIAL Multi-Species (XSP2) HepG2 Assay for turtle Estrogen Receptor (ERa) (AID 2283812).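 Further: actives raise reporter signal above DMSO so AC50 reflects agonist activity.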 The method, boiled down: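 Readout is reporter mRNA quantified by RT-PCR with capillary electrophoresis after 24 h compound exposure, increase relative to DMSO. Uses transiently transfected human HepG2 liver cells carrying a chimeric turtle ERa-Gal4 receptor driving GAL4-UAS reporters.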

Test [13] concerns the target chicken Estrogen Receptor (ERa), ESR1 (gene 396099) (UniProt P06212). As to the kind of experiment: ATG_chERa_XSP2: Attagene TRANS-FACTORIAL Multi-Species (XSP2) HepG2 Assay for chicken Estrogen Receptor (ERa) (AID 2283817).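 Further: actives raise reporter signal above DMSO so AC50 reflects ER activation.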 The method, boiled down: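 Exogenous chicken ERa-Gal4 chimera activity was assessed in transfected human liver HepG2 cells after 24 h of treatment. Induced reporter mRNA was quantified fluorescently by capillary electrophoresis, with DMSO as baseline.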

The target of test [14] is Estrogen receptor beta (Homo sapiens) (UniProt Q92731). The test is described as follows: ATG_hERb_XSP2: Attagene TRANS-FACTORIAL Multi-Species (XSP2) HepG2 Assay for human Estrogen Receptor (ERb) (AID 2283813).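 Further: actives raise reporter mRNA above DMSO so AC50 reflects agonist induction.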 Summed up:
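Transient TRANS reporter system in HepG2: after 24 h of chemical, RNA is reverse-transcribed, reporter cDNA amplified, FAM-labelled and sized by capillary electrophoresis. Induction of the human ERb-Gal4 reporter is measured relative to DMSO.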

Test [15] concerns turtle Androgen Receptor (AR), gene 101947425. The test is described as follows: ATG_trAR_XSP2: Attagene TRANS-FACTORIAL Multi-Species (XSP2) HepG2 Assay for turtle Androgen Receptor (AR) (AID 2283815).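 On AC50: potency for gain of reporter signal meaning activation above DMSO baseline.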 Summed up: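 Reporter transcripts were quantified via RT-PCR and capillary electrophoresis and fitted upward against DMSO. Transiently transfected human HepG2 cells carrying NR-Gal4 chimeras were exposed 24 h, with 3 nM 6-alpha-fluorotestosterone plus 1.5 nM norgestrel added.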

Test [16] relates to chicken Androgen Receptor (AR), gene 422165. The test is described as follows: ATG_chAR_XSP2: Attagene TRANS-FACTORIAL Multi-Species (XSP2) HepG2 Assay for chicken Androgen Receptor (AR) (AID 2283819).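 Further: hits raise reporter mRNA above DMSO so potency is for activation.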 The method, boiled down: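 Readout is reporter mRNA induction via RT-PCR/capillary electrophoresis after 24 h chemical exposure, positive direction relative to DMSO. Transiently transfected HepG2 express chimeric chicken AR–GAL4; AR stimulated by 3 nM 6-alpha-fluorotestosterone and 1.5 nM norgestrel.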

Test [17] concerns frog Androgen Receptor (AR), gene 399456. As to the kind of experiment: ATG_frAR_XSP2: Attagene TRANS-FACTORIAL Multi-Species (XSP2) HepG2 Assay for frog Androgen Receptor (AR) (AID 2283824).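 Further: reporter mRNA from GAL4-UAS units driven by Xenopus AR-Gal4 chimera; actives raise reporter signal above DMSO so AC50 reflects agonist-like induction.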 Summed up: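 Reporter transcript induction, read by RT-PCR with fluorescent capillary electrophoresis, in human liver HepG2 cells carrying an exogenous Xenopus AR-Gal4 fusion and GAL4-driven reporters; chemical exposure 24 hours, activity scored upward against DMSO controls.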

Test [18] concerns zebrafish Androgen Receptor (AR), gene 100005148. As to the kind of experiment: ATG_zfAR_XSP2: Attagene TRANS-FACTORIAL Multi-Species (XSP2) HepG2 Assay for zebrafish Androgen Receptor (AR) (AID 2283825).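 Further: hits raise reporter mRNA above DMSO so AC50 reflects agonist-type gain.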 The method, boiled down: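 After 24 h compound exposure in medium with 3 nM 6-alpha-fluorotestosterone plus 1.5 nM norgestrel, HepG2 cells carrying zebrafish AR–GAL4 reporter constructs were assessed for reporter mRNA gain by RT-PCR and capillary electrophoresis.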

Test [19] has as its target Estrogen receptor (Homo sapiens) (UniProt P03372). As to the kind of experiment: ATG_hERa_XSP2: Attagene TRANS-FACTORIAL Multi-Species (XSP2) HepG2 Assay for human Estrogen Receptor (ERa) (AID 2283827). Summed up: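 Trans-activation of exogenous human ERa-Gal4 chimera read in HepG2 as reporter transcript after 24 h exposure; medium included 3 nM 6-alpha-fluorotestosterone and 1.5 nM norgestrel. Quantified by RT-PCR with capillary electrophoresis, positive-direction fitting against DMSO.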

Test [20] can be described thus: ATG_M_19_XSP2: Attagene TRANS-FACTORIAL Multi-Species (XSP2) HepG2 Assay for M32 Transcription Factor (Internal Marker) (AID 2283822). Summed up: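 Internal background marker in a multi-species nuclear receptor TRANS panel: transfected HepG2 cells exposed 24 h, with 3 nM 6-alpha-fluorotestosterone and 1.5 nM norgestrel present. Readout is RT-PCR of reporter transcripts resolved by capillary electrophoresis, gain-of-signal versus DMSO.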

A word on the AC50: it is the concentration at which the activity in the assay is half-maximal.

Values joined by “and” are separate entries in the source; they are usually repeats but may differ in a detail not shown here. Identical values can stand only once. Records with an inconclusive call do not appear. More than one record can exist for a structure, and the calls need not agree. Active and inactive are the calls of the source. How the source made its calls: active means hit-call score of the fitted dose curve at least 0.9, where 1 is the maximum; inconclusive means response in the unintended direction; inactive means score below 0.9.

Chain of mouse Peroxisome Proliferator-activated Receptor gamma (PPARg), Pparg (gene 19016) (P37238 whole entry, looked up, the tested form may be a part): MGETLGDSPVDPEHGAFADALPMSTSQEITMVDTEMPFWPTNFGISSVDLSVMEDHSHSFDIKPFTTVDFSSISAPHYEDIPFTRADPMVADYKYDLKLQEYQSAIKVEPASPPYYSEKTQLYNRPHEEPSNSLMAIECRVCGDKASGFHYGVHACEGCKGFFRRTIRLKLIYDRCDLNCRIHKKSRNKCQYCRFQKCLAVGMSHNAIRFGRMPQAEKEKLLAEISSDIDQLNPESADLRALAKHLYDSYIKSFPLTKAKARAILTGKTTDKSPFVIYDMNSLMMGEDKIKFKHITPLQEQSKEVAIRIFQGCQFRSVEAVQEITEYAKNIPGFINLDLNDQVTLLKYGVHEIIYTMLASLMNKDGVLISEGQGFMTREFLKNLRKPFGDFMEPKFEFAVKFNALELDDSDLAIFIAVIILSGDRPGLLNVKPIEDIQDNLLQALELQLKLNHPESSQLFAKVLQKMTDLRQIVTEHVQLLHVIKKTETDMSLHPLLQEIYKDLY
Chain of GAL4 Transcription Factor (Internal Marker), GAL4 (gene 855828) (P04386 whole entry, looked up, the tested form may be a part): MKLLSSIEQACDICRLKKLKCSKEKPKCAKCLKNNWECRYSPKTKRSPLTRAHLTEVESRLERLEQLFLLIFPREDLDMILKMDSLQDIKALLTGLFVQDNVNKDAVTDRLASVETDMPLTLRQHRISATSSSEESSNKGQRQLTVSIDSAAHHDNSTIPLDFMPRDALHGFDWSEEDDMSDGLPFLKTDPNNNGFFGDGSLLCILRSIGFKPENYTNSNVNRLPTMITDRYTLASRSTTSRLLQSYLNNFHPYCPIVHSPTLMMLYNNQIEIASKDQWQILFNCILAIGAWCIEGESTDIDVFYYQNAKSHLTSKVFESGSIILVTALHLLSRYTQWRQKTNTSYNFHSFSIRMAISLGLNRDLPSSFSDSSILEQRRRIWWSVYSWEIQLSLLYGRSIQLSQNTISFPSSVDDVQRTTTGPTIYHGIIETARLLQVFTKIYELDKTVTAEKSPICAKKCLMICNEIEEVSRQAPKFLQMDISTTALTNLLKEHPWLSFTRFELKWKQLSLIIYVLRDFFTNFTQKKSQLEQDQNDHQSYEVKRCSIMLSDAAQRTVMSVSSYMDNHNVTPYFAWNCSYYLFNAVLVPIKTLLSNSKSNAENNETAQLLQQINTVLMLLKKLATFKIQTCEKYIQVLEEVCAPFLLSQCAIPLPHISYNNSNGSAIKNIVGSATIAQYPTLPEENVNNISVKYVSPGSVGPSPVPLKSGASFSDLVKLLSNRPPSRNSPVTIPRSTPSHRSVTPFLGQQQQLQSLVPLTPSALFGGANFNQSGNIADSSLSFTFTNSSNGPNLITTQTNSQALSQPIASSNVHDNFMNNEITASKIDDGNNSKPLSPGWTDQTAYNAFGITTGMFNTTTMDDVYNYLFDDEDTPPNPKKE
Chain of Peroxisome proliferator-activated receptor gamma (Homo sapiens) (P37231 whole entry, looked up, the tested form may be a part): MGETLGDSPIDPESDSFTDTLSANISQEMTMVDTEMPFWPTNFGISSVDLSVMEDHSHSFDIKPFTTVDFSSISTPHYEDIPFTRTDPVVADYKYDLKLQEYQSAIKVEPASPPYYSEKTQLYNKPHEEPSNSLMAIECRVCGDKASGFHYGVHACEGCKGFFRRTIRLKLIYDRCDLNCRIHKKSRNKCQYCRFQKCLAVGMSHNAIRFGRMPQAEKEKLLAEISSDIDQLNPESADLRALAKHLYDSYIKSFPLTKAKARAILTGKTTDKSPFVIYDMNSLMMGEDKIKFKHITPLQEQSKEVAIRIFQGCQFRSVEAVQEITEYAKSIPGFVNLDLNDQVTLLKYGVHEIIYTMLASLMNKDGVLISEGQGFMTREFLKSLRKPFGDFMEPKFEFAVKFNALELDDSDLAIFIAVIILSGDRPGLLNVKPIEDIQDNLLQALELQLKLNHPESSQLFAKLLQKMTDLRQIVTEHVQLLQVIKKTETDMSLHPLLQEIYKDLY
Chain of Estrogen receptor (Homo sapiens) (P03372 whole entry, looked up, the tested form may be a part): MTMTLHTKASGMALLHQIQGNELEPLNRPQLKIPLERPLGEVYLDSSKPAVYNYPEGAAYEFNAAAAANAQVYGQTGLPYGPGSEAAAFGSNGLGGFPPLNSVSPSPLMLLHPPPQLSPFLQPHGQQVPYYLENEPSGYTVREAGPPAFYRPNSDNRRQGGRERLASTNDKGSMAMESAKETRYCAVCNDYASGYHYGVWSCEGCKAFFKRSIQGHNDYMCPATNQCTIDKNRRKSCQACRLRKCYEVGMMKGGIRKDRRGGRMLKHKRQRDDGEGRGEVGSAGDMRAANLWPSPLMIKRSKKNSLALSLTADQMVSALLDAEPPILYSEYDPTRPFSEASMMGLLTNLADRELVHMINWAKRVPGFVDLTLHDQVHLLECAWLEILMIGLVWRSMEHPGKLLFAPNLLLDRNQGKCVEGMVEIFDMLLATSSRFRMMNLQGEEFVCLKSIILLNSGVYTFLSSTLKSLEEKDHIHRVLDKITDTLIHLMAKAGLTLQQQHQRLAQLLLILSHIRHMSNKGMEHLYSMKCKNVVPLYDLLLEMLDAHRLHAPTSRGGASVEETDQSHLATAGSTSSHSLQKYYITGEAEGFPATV
Chain of Nuclear receptor subfamily 1 group I member 2 (Mus musculus) (O54915 whole entry, looked up): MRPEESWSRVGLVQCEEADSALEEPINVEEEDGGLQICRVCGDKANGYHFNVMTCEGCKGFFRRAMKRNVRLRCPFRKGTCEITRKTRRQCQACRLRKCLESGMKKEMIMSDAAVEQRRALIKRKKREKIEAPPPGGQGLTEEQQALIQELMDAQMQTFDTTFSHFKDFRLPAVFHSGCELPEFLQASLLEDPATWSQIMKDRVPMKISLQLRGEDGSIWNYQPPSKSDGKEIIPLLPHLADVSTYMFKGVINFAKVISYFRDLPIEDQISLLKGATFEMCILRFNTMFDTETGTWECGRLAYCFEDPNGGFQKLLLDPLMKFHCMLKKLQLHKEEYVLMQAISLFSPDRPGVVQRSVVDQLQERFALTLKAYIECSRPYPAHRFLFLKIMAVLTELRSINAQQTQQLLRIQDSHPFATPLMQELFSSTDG
Chain of chicken Estrogen Receptor (ERa), ESR1 (gene 396099) (P06212 whole entry, looked up, the tested form may be a part): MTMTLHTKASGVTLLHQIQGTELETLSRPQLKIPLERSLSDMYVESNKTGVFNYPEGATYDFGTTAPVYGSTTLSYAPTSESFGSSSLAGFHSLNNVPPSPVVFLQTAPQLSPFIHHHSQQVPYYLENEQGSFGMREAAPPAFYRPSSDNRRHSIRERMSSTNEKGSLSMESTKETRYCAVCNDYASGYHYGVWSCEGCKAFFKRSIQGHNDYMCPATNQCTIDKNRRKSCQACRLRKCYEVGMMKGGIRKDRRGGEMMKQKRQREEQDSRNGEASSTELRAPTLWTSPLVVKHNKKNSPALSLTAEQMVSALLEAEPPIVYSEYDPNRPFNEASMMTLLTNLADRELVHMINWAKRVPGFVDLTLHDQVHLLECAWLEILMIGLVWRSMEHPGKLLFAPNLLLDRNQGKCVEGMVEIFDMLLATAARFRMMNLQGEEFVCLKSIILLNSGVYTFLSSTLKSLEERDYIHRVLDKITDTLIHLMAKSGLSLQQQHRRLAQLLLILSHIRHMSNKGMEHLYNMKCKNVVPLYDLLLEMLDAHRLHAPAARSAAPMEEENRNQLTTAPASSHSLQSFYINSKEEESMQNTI

As to `CCCCCC(=O)O[C@]1(C(C)=O)CC[C@H]2[C@@H]3CCC4=CC(=O)CC[C@]4(C)[C@H]3CC[C@@]21C`, the call in test [1], in test [2], in test [4], in [6], in [9] and in test [10] was inactive. Besides, the AC50 in test [3] was 172 µM (active); in test [5] it was 7.02 µM (active); in test [7], 2.88 µM (active) and 2.34 µM (active); in test [8], 7.63 µM (active) and 3.17 µM (active); in [11] it was 132 µM (active).
`O=c1cc(-c2ccc(O)cc2)oc2cc(O)cc(O)c12`: the AC50 was 1.51 µM (active) in [12]; 2.58 µM (active) and 764 nM (active) in test [2]; 1.67 µM (active) and 768 nM (active) in test [13]; 1.1 µM (active) and 677 nM (active) in test [3]; 767 nM (active) in test [4]; 1.69 µM (active) and 1.07 µM (active) in test [5]. The AC50 in [6] is 3.85 µM (active) and 215 nM (active); in test [7], 27.8 µM (active) and 12.8 µM (active); in [8], 27.5 µM (active) and 16.2 µM (active); in [9], 26.9 µM (active). The molecule was called inactive in test [12], in [4], in test [10] and in test [11].
For the molecule `CCCCCCCCOC(=O)c1ccc(O)cc1`, the AC50 in test [12] was 17.1 µM (active) and 1.5 µM (active); in [1], 49.4 µM (active); in [15], 33.4 µM (active); in test [13], 18 µM (active) and 788 nM (active); in test [3], 11 µM (active) and 3.51 µM (active); in test [16], 33.4 µM (active). Also, the AC50 in [4] is 20.9 µM (active) and 2.94 µM (active); in test [5] it was 14.9 µM (active) and 2.94 µM (active); in test [17], 33.4 µM (active); in [19], 21.2 µM (active) and 3.19 µM (active); in [6], 9.18 µM (active) and 803 nM (active). Besides, the outcome in test [14], in test [15], in test [2], in test [16], in test [18] and in test [9] was inactive. In addition, the call in test [10] and in test [11] was inactive.
Turning to `CC/C(=C(\c1ccccc1)c1ccc(OCCN(C)C)cc1)c1ccccc1`, the molecule was classed as inactive in [3], in test [4], in test [20], in [9], in [10] and in test [11].
In the case of `C#C[C@]1(O)CC[C@H]2[C@@H]3CCc4cc(O)ccc4[C@H]3CC[C@@]21C`, the AC50 in test [12] was 6.94e-05 µM (active); in test [2] it was 2.55 nM (active); in test [3] it was 4.88e-05 µM (active); in test [5], 0.000204 µM (active); in test [6], 1.35 nM (active). For the same molecule, the molecule was classed as inactive in test [7] and in test [10].
For `CC(C)(C)c1ccc(S)cc1`, the call in test [12], in test [1], in test [15], in [2], in [13] and in [16] was inactive. The molecule was called inactive in [4], in test [19], in [7], in [8], in [9] and in test [10]. For the same molecule, the AC50 in test [3] was 100 µM (active); in test [5], 179 µM (active); in [7], 3.68 µM (active).
